Our source for the ETS1 binding intensity and RUNX1 binding intensity values is the supplement of paper PMC10681739.

Assay [1] concerns the target T1, ETS1 (UniProt P14921).
T1 sequence: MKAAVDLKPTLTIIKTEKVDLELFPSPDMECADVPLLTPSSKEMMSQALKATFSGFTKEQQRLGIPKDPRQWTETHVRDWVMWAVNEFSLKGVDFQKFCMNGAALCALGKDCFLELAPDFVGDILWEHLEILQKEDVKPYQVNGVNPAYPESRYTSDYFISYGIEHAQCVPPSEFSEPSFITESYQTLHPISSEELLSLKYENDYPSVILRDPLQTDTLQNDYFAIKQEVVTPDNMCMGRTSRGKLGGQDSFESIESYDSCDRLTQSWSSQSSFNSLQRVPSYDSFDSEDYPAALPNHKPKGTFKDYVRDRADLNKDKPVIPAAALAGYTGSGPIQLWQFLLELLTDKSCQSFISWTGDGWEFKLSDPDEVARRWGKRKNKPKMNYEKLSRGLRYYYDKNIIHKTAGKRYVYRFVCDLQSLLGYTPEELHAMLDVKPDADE
Nature of the assay: ETS1 binding intensity (PBM fluorescence), ETS1 alone (arbitrary fluorescence units); higher = stronger binding. As to conditions: ETS1 concentration 1 nM; RUNX1 concentration 0 nM.

The target in assay [2] is RUNX1 (UniProt Q01196). Nature of the assay: RUNX1 binding intensity (PBM fluorescence), RUNX1 alone (arbitrary fluorescence units); higher = stronger binding. Particulars: RUNX1 concentration 2 nM; ETS1 concentration 0 nM. As for the experimental part:
(§1)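 Cooperative gcPBM on 36-bp genomic probes with neighbouring ETS1 and RUNX1 sites. Recombinant human RUNX1 (2 nM) was incubated alone or with ETS1 (25 nM) and detected with anti-RUNX1 antibody plus Alexa488 secondary. Values are medians over 4 replicate spots; the RUNX1+ETS1 data were normalised to the RUNX1-only data. The probes sit in constant array flanks that are not printed.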

For assay [3], the target named is T1, ETS1. Nature of the assay: ETS1 binding intensity (PBM fluorescence) in presence of RUNX1, normalised to ETS1-only experiment (arbitrary fluorescence units); higher = stronger binding. As to conditions: ETS1 concentration 1 nM; RUNX1 concentration 25 nM.
For assay [4], the target named is RUNX1 (UniProt Q01196). Nature of the assay: RUNX1 binding intensity (PBM fluorescence) in presence of ETS1, normalised to RUNX1-only experiment (arbitrary fluorescence units); higher = stronger binding. Particulars: RUNX1 concentration 2 nM; ETS1 concentration 25 nM. As for the experimental part: as §1
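Wherever RUNX1 binding intensity (PBM fluorescence) in presence of ETS1, normalised to RUNX1-only experiment is given: Full-length recombinant human ETS1 or RUNX1 bound to double-stranded 36-bp genomic probes on microarrays, detected by protein-specific primary antibody and Alexa488 secondary, spot fluorescence as median of four replicate spots.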
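Wherever RUNX1 binding intensity (PBM fluorescence), RUNX1 alone is given: Full-length recombinant human RUNX1 bound to double-stranded 36-bp genomic probes on a high-density microarray, scored as Alexa488 fluorescence per spot via anti-RUNX1 antibody, median of four replicate spots.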

RUNX1, sequence (Q01196 whole entry): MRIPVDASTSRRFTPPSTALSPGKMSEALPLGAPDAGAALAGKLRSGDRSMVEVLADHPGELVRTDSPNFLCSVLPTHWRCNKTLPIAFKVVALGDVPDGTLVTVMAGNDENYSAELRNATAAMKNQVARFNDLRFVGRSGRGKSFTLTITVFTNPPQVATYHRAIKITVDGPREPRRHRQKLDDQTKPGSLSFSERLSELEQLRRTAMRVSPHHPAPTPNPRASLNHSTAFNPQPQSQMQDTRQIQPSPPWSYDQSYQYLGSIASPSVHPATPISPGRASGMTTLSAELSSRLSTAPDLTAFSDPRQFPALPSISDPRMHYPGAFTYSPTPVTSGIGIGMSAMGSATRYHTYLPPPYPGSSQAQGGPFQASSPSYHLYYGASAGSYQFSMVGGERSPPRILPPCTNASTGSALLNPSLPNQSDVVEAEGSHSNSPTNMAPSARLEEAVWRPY

With CCACGGCTGGCTTCCTGTGTGGTTGGCACGCCTTAC, the ETS1 binding intensity in assay [1] was determined as 951; in assay [3] it was 1210. In addition, the RUNX1 binding intensity in assay [2] came out at 772; in assay [4], 1620.

For the sequence AGGGACCCGGATGTCTGGTCTGCGGCTGCTCCTCTA, the ETS1 binding intensity in assay [1] stood at 1460; in assay [3], 2120. For the same sequence, the RUNX1 binding intensity in assay [2] stood at 756; in assay [4] it was 1250.

Turning to AACAAACCGGATGGGGTTCCCACCCGCAATCTTGTC, the ETS1 binding intensity in assay [1] worked out at 1700; in assay [3] it was 4570. In addition, the RUNX1 binding intensity was found to be 830 in assay [2] and 1970 in assay [4].

Take TGGGAACTTCCTGTGGAGGAGTGCATTGTGGGACTT: the values for the ETS1 binding intensity in assay [1] and in assay [3] were 851 and 726, respectively. The RUNX1 binding intensity turned out to be 686 in assay [2] and 1630 in assay [4].

For the sequence GGCACTTCCGGTCCTGACCTGAAGCGGTAACCGTCA, the ETS1 binding intensity was found to be 8390 in assay [1] and 8600 in assay [3]. Also, the results for the RUNX1 binding intensity in assay [2] and in assay [4] were 719 and 1820, respectively.

Turning to ATGGAAAGGAAGTCGGTGGGAAACCGCCTCAGCGGT, the results for the ETS1 binding intensity in assay [1] and in assay [3] were 797 and 1020, respectively. The RUNX1 binding intensity in assay [2] came to 740; in assay [4] it was 1200.

For CTCGTGCGTCACTTCCGCCCCGCAGACCCGCCCACT, the values for the ETS1 binding intensity in assay [1] and in assay [3] were 2410 and 2940, respectively. The RUNX1 binding intensity is 1050 in assay [2] and 2420 in assay [4].

As to AGATGCAAACACAGGAAACTTGTGGTCTATGCTGCT, the values for the ETS1 binding intensity in assay [1] and in assay [3] were 1800 and 7450, respectively. Further, the values for the RUNX1 binding intensity in assay [2] and in assay [4] were 803 and 1160, respectively.

With CCCGCCACTTCCCTGCCTCTGCGGGAGCCCCCCAGC, the ETS1 binding intensity in assay [1] is 573; in assay [3], 545. The RUNX1 binding intensity in assay [2] came out at 938; in assay [4], 1430.

As to CCGCGAGCCGTCACTTCCTGTGGGCTGGGCCGAGCC, the ETS1 binding intensity in assay [1] is 1910; in assay [3], 2470. The figures for the RUNX1 binding intensity in assay [2] and in assay [4] were 924 and 1940, respectively.

On to GAGGAGATTTCCGGCCCCCATCCCCGCAGCGACCTT, for which the figures for the ETS1 binding intensity in assay [1] and in assay [3] were 1690 and 1990, respectively. Also, the RUNX1 binding intensity stood at 762 in assay [2] and 1820 in assay [4].

Take AGCAACAGGAAAGAACAGCCTGACCACAGCAGCCAC: the figures for the ETS1 binding intensity in assay [1] and in assay [3] were 393 and 727, respectively. Also, the RUNX1 binding intensity in assay [2] came out at 948; in assay [4], 1050.

With GGTTCTCTAGGGAGAGGATGTGGGTTTGTCTCTGGG, the ETS1 binding intensity worked out at 1820 in assay [1] and 6540 in assay [3]. Moreover, the values for the RUNX1 binding intensity in assay [2] and in assay [4] were 791 and 1570, respectively.

For GGGCCCTTCCTGTGGCGCCTGCCGAGCTGTGGTTGG, the figures for the ETS1 binding intensity in assay [1] and in assay [3] were 388 and 496, respectively. For the same sequence, the RUNX1 binding intensity is 716 in assay [2] and 1380 in assay [4].

CGGTCAGGTCGCAGGAAACCACAGCGGCAGCGCGGC: the ETS1 binding intensity came out at 732 in assay [1] and 1870 in assay [3]. For the same sequence, the values for the RUNX1 binding intensity in assay [2] and in assay [4] were 1370 and 1840, respectively.

Turning to CCCGGAAACTCAACTGCCCACTGCTGCGGCCGCCAT, the ETS1 binding intensity in assay [1] came out at 599; in assay [3] it was 708. The RUNX1 binding intensity in assay [2] was found to be 1070; in assay [4] it was 1090.

For the sequence CTTGTGAAATGTATCCTGTGGTTGCCGGCTGAAGTG, the ETS1 binding intensity in assay [1] stood at 499; in assay [3], 419. In addition, the values for the RUNX1 binding intensity in assay [2] and in assay [4] were 848 and 1380, respectively.

With TGAGCACTGAGCACTTCCTGTGGCTTCTGAAGCTCC, the ETS1 binding intensity in assay [1] was found to be 1860; in assay [3], 2040. The values for the RUNX1 binding intensity in assay [2] and in assay [4] were 797 and 1310, respectively.

As to TTGACCCGGACGTGGACAAAAGACCGCAAAGGACGC, the ETS1 binding intensity in assay [1] worked out at 806; in assay [3] it was 3090. In addition, the values for the RUNX1 binding intensity in assay [2] and in assay [4] were 1100 and 1540, respectively.

Consider TCTCCCGGAACTGCTCCTTCACCATGATGACCGCTG, for which the ETS1 binding intensity was found to be 590 in assay [1] and 542 in assay [3]. Besides, the figures for the RUNX1 binding intensity in assay [2] and in assay [4] were 966 and 1090, respectively.
